From PubChem BioAssay AID1159580 (chemical genetic matrix, 2015)
Values joined by “and” are separate entries in the source; they are usually repeats but may differ in a detail not shown here. Equal entries are not always repeated. Among all 5,500 compounds or so, about 2,000 (36%) were called active. About 18% were inconclusive and are not listed. Cut-off read from the data, not from the text of the source: active = normalized growth mostly below about 0.91 (no sharp cut-off); inconclusive = no clear call, values can overlap the other calls; inactive = mostly above about 0.92. Some of the results follow.

Assay: chemical genetic growth profiling, strain panel (AID 1159580);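 note: tested at 20 µM; growth read once vehicle control cultures reached saturation at 30 °C; 1 = growth at the plate median or of vehicle wells; lower values mean less growth of the strain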
Details: growth OD

Measured: normalized growth

Cc1ccc(/C(=C\CN2CCCC2)c2ccccn2)cc1
inactive: S. cerevisiae deletion strains, locus YJR075W, strain HOC1, hits give low values 1.01 and 0.98 | S. cerevisiae deletion strains, locus YKL009W, strain mrt4, hits give low values 0.996 | S. cerevisiae deletion strains, locus YKL068W, hits give low values 0.999 | S. cerevisiae deletion strains, locus YKL085W, strain MDH1 (second series), hits give low values 1.01 | S. cerevisiae deletion strains, locus YKL085W, strain MDH1, hits give low values 1.01 | S. cerevisiae deletion strains, locus YKL160W, strain elf1, hits give low values 1.03 | S. cerevisiae deletion strains, locus YKL190W, strain CNB1, hits give low values 1.02 | S. cerevisiae deletion strains, locus YKR001C, strain vps1, hits give low values 0.986 | S. cerevisiae deletion strains, locus YKR026C, strain gcn3, hits give low values 1 | S. cerevisiae deletion strains, locus YKR091W, strain srl3, hits give low values 0.991 | S. cerevisiae deletion strains, locus YLL001W, strain dnm1, hits give low values 1.04 | S. cerevisiae deletion strains, locus YLL026W, hits give low values 1.04 | S. cerevisiae deletion strains, locus YLL041C, strain sdh2, hits give low values 1.01 | S. cerevisiae deletion strains, locus YLR027C, strain aat2, hits give low values 1.04 | S. cerevisiae deletion strains, locus YLR039C, strain RIC1, hits give low values 1.03 | S. cerevisiae deletion strains, locus YLR058C, strain SHM2, hits give low values 1.01 | S. cerevisiae deletion strains, locus YLR102C, strain apc9, hits give low values 0.998 | S. cerevisiae deletion strains, locus YLR113W, strain HOG1, hits give low values 1.02 | S. cerevisiae deletion strains, locus YLR221C, strain rsa3, hits give low values 0.977 | S. cerevisiae deletion strains, locus YLR258W, strain gsy2, hits give low values 0.986 | S. cerevisiae deletion strains, locus YLR262C, strain YPT6 (second series), hits give low values 1.02 | S. cerevisiae deletion strains, locus YLR262C, strain YPT6, hits give low values 1.01 | S. cerevisiae deletion strains, locus YLR268W, strain sec22, hits give low values 0.999 | S. cerevisiae deletion strains, locus YLR320W, strain mms22, hits give low values 0.973 | S. cerevisiae deletion strains, locus YLR330W, strain CHS5, hits give low values 1.01 | S. cerevisiae deletion strains, locus YLR342W, strain FKS1 (second series), hits give low values 0.997 | S. cerevisiae deletion strains, locus YLR342W, strain FKS1, hits give low values 1.02 | S. cerevisiae deletion strains, locus YLR357W, strain rsc2, hits give low values 0.992 | S. cerevisiae deletion strains, locus YLR370C, strain arc18, hits give low values 1.01 | S. cerevisiae deletion strains, locus YLR371W, strain rom2, hits give low values 1.01 | S. cerevisiae deletion strains, locus YLR384C, strain iki3, hits give low values 1 | S. cerevisiae deletion strains, locus YLR418C, strain cdc73, hits give low values 0.991 | S. cerevisiae deletion strains, locus YML016C, strain PPZ1, hits give low values 1 | S. cerevisiae deletion strains, locus YML032C, strain rad52, hits give low values 1 | S. cerevisiae deletion strains, locus YML120C, strain ndi1, hits give low values 1.05 | S. cerevisiae deletion strains, locus YML124C, strain tub3, hits give low values 0.995 | S. cerevisiae deletion strains, locus YMR058W, strain fet3, hits give low values 1.02 | S. cerevisiae deletion strains, locus YMR078C, strain ctf18, hits give low values 0.997 | S. cerevisiae deletion strains, locus YMR125W, strain sto1, hits give low values 1.02 | S. cerevisiae deletion strains, locus YMR129W, hits give low values 1.01 | S. cerevisiae deletion strains, locus YMR205C, strain PFK2, hits give low values 1.02 | S. cerevisiae deletion strains, locus YMR223W, strain ubp8, hits give low values 0.998 | S. cerevisiae deletion strains, locus YMR231W, strain pep5, hits give low values 0.999 | S. cerevisiae deletion strains, locus YMR263W, strain SAP30, hits give low values 1.01 and 0.981 | S. cerevisiae deletion strains, locus YMR307W, strain GAS1, hits give low values 0.983 and 0.987 | S. cerevisiae deletion strains, locus YNL067W, strain RPL9B, hits give low values 1 | S. cerevisiae deletion strains, locus YNL071W, strain lat1, hits give low values 0.986 | S. cerevisiae deletion strains, locus YNL128W, strain TEP1, hits give low values 1.02 | S. cerevisiae deletion strains, locus YNL153C, strain GIM3, hits give low values 1.01 | S. cerevisiae deletion strains, locus YNL175C, strain NOP13, hits give low values 0.996 | S. cerevisiae deletion strains, locus YNL183C, strain NPR1, hits give low values 0.952 | S. cerevisiae deletion strains, locus YNL197C, strain WHI3, hits give low values 1.01 | S. cerevisiae deletion strains, locus YNL209W, strain ssb2, hits give low values 0.996 | S. cerevisiae deletion strains, locus YNL224C, strain SQS1, hits give low values 0.989 | S. cerevisiae deletion strains, locus YNL233W, strain BNI4, hits give low values 1.01 | S. cerevisiae deletion strains, locus YNL248C, strain rpa49, hits give low values 0.992 | S. cerevisiae deletion strains, locus YNL250W, strain rad50, hits give low values 1 | S. cerevisiae deletion strains, locus YNL271C, strain bni1, hits give low values 0.986 | S. cerevisiae deletion strains, locus YNL298W, strain CLA4, hits give low values 1 | S. cerevisiae deletion strains, locus YNL307C, strain MCK1, hits give low values 1.01 | S. cerevisiae deletion strains, locus YNL322C, strain KRE1 (second series), hits give low values 1.01 | S. cerevisiae deletion strains, locus YNL322C, strain KRE1, hits give low values 1.01 | S. cerevisiae deletion strains, locus YNR049C, strain mso1, hits give low values 1.01 | S. cerevisiae deletion strains, locus YNR052C, strain pop2, hits give low values 1 | S. cerevisiae deletion strains, locus YOL006C, strain TOP1, hits give low values 1 | S. cerevisiae deletion strains, locus YOL012C, strain htz1 1.12 | S. cerevisiae deletion strains, locus YOL147C, strain pex11, hits give low values 0.992 | S. cerevisiae deletion strains, locus YOR001W, strain rrp6, hits give low values 1.02 | S. cerevisiae deletion strains, locus YOR061W, strain CKA2, hits give low values 1.01 | S. cerevisiae deletion strains, locus YOR069W, strain VPS5, hits give low values 1.01 | S. cerevisiae deletion strains, locus YOR070C, strain gyp1, hits give low values 0.992 | S. cerevisiae deletion strains, locus YOR080W, strain dia2, hits give low values 1.02 | S. cerevisiae deletion strains, locus YOR083W, strain WHI5 (second series), hits give low values 0.985 | S. cerevisiae deletion strains, locus YOR083W, strain WHI5, hits give low values 1 | S. cerevisiae deletion strains, locus YOR106W, strain vam3, hits give low values 1.05 | S. cerevisiae deletion strains, locus YOR136W, strain idh2, hits give low values 1 | S. cerevisiae deletion strains, locus YOR144C, strain elg1, hits give low values 0.995 | S. cerevisiae deletion strains, locus YOR184W, strain ser1, hits give low values 1 | S. cerevisiae deletion strains, locus YOR231W, strain MKK1, hits give low values 0.984 | S. cerevisiae deletion strains, locus YOR265W, strain rbl2, hits give low values 1.01 | S. cerevisiae deletion strains, locus YOR270C, strain vph1, hits give low values 0.985 | S. cerevisiae deletion strains, locus YOR290C, strain snf2, hits give low values 0.96 | S. cerevisiae deletion strains, locus YOR316C, strain cot1, hits give low values 1 | S. cerevisiae deletion strains, locus YPL051W, strain arl3, hits give low values 1.02 | S. cerevisiae deletion strains, locus YPL055C, strain LGE1, hits give low values 1.02 | S. cerevisiae deletion strains, locus YPL078C, strain atp4, hits give low values 1.06 | S. cerevisiae deletion strains, locus YPL106C, strain sse1, hits give low values 0.987 | S. cerevisiae deletion strains, locus YPL240C, strain hsp82, hits give low values 1.04 | S. cerevisiae deletion strains, locus YPL241C, strain CIN2, hits give low values 1 and 0.988 | S. cerevisiae deletion strains, locus YPL256C, strain CLN2, hits give low values 1 | S. cerevisiae deletion strains, locus YPR119W, strain clb2, hits give low values 1 | S. cerevisiae deletion strains, locus YPR141C, strain kar3, hits give low values 0.998 | S. cerevisiae deletion strains, locus YPR163C, strain tif3, hits give low values 0.994 | S. cerevisiae deletion strains, locus YPR167C, strain met16, hits give low values 1 | S. cerevisiae deletion strains, strain wtn01, hits give low values 0.999 | S. cerevisiae strains, strain wild type, hits give low values 1.01
